Measurements reported in the supplement of paper PMC11732987, “Enantioselective OTUD7B fragment discovery through chemoproteomics screening and high-throughput optimisation” (Communications Chemistry, 2025).
Values without a mark were called inactive.

Experiments:
Test in all cases: log2 ratio of Biotin-Ahx-Ub-VS probe labelling (fragment/DMSO); higher = less target engagement (more negative = stronger competition), active = hit call of the paper (q ≤ 0.05, log2 ratio ≤ -1)
Conditions in all cases: compound concentration: 200 uM; treatment time: 3 h
OTUD6B = target: T1, OTUD6B (UniProt Q8N6M0)
T1 sequence (whole entry): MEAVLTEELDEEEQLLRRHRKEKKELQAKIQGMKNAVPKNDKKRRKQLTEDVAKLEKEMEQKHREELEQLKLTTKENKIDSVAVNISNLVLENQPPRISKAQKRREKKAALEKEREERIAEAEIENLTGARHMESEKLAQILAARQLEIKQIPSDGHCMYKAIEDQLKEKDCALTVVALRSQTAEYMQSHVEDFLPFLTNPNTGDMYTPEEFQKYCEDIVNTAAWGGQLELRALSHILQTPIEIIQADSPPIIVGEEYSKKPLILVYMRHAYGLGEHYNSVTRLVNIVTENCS
Method in brief: (§1)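 Average log2 ratios of fragment over vehicle were obtained by unpaired t-test from global-median-normalised Spectronaut label-free quantities. Proteins with ≥2 unique peptides were included. HEK293T lysate (495 µg per sample) was treated in triplicate with fragment at 200 µM or vehicle for 3 h, then with Biotin-Ahx-Ub-VS at 0.5 µM final for 1 h, and labelled DUBs were NeutrAvidin-enriched and run by diaPASEF LC-MS/MS.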

OTUD7B = target: T2, OTUD7B (UniProt Q6GQQ9)
T2 sequence (whole entry): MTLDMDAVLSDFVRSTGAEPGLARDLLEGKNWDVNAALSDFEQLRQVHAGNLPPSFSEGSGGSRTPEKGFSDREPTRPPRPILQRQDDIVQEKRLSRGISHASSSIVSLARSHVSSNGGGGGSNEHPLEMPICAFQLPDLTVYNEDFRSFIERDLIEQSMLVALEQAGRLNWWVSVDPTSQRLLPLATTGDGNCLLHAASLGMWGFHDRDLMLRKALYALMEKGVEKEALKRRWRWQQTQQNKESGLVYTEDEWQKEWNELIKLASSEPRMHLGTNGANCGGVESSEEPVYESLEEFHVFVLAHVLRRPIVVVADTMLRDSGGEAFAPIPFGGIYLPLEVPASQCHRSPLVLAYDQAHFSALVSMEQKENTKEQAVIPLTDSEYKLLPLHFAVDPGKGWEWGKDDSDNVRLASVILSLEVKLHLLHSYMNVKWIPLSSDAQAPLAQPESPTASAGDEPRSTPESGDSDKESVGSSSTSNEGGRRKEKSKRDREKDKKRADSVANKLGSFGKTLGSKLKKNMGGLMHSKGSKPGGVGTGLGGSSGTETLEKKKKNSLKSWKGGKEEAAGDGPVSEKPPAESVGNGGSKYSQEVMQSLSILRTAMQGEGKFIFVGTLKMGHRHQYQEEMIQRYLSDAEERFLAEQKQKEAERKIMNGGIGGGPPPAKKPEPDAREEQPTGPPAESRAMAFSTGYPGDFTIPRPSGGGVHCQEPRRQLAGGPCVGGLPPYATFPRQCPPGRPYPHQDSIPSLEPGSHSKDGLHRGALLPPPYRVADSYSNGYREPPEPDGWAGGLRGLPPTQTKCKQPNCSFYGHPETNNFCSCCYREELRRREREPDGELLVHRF
Method in brief: as §1

PRPF8 = PRPF8 (UniProt Q6P2Q9)
Method in brief: as §1

PSMD7 = target: T3, PSMD7 (UniProt P51665)
T3 sequence (whole entry): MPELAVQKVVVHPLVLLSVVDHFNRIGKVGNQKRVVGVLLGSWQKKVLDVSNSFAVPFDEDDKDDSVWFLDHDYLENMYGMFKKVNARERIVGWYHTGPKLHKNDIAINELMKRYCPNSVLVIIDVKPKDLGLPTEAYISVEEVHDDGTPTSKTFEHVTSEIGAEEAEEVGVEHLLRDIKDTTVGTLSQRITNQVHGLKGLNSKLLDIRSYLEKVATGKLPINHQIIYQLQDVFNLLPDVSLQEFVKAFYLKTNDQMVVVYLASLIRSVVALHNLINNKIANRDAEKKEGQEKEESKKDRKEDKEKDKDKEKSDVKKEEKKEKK
Method in brief: as §1

UCHL1 = UCHL1 (UniProt P09936)
Chain of UCHL1 (P09936 whole entry, looked up): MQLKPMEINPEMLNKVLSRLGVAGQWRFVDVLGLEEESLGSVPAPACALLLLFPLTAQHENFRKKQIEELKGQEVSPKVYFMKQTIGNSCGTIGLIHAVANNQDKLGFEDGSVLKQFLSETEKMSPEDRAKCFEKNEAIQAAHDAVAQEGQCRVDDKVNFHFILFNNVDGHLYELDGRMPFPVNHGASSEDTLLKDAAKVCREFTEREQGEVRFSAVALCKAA
Method in brief: as §1

UCHL3 = target: T4, UCHL3 (UniProt P15374)
T4 sequence (whole entry): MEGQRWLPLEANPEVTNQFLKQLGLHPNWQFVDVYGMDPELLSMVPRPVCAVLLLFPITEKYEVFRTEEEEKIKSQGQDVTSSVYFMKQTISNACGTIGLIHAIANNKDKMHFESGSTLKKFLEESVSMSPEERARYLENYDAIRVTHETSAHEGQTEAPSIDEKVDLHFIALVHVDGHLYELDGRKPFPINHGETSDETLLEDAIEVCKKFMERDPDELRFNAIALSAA
Method in brief: as §1

UCHL5 = target: T5, UCHL5 (UniProt Q9Y5K5)
T5 sequence (whole entry): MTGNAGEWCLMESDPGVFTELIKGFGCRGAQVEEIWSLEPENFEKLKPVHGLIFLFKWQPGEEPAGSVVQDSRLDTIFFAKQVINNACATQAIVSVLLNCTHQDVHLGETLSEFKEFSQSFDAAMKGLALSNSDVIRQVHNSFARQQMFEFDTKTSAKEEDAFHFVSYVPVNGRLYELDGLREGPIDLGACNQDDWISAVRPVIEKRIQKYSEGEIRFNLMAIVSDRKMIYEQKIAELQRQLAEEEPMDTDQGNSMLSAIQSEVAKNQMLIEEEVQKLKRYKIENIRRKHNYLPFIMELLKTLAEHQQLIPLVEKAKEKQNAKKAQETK
Method in brief: as §1

USP10 = USP10 (UniProt Q14694)
Chain of USP10 (Q14694 whole entry): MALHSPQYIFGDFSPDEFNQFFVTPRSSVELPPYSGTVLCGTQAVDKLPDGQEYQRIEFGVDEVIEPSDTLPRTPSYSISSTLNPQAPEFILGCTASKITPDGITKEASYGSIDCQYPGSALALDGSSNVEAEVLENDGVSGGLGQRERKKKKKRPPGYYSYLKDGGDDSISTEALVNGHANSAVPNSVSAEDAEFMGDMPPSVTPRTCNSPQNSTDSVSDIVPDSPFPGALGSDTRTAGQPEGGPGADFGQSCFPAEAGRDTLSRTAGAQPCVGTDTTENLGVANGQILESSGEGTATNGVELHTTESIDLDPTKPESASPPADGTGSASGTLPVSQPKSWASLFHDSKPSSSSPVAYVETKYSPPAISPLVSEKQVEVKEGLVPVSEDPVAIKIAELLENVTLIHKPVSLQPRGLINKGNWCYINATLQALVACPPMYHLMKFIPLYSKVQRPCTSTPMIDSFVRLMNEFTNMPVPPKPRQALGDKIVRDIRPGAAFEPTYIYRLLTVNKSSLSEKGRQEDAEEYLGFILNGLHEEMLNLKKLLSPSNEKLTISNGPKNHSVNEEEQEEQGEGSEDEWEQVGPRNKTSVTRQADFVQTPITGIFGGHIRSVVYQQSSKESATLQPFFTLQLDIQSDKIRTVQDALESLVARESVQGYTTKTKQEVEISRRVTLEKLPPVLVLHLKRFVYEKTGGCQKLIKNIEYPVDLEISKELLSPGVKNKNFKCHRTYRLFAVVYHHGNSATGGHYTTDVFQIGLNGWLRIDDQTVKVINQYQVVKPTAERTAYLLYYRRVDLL
Method in brief: as §1

USP15 = target: T6, USP15 (UniProt Q9Y4E8)
T6 sequence (whole entry): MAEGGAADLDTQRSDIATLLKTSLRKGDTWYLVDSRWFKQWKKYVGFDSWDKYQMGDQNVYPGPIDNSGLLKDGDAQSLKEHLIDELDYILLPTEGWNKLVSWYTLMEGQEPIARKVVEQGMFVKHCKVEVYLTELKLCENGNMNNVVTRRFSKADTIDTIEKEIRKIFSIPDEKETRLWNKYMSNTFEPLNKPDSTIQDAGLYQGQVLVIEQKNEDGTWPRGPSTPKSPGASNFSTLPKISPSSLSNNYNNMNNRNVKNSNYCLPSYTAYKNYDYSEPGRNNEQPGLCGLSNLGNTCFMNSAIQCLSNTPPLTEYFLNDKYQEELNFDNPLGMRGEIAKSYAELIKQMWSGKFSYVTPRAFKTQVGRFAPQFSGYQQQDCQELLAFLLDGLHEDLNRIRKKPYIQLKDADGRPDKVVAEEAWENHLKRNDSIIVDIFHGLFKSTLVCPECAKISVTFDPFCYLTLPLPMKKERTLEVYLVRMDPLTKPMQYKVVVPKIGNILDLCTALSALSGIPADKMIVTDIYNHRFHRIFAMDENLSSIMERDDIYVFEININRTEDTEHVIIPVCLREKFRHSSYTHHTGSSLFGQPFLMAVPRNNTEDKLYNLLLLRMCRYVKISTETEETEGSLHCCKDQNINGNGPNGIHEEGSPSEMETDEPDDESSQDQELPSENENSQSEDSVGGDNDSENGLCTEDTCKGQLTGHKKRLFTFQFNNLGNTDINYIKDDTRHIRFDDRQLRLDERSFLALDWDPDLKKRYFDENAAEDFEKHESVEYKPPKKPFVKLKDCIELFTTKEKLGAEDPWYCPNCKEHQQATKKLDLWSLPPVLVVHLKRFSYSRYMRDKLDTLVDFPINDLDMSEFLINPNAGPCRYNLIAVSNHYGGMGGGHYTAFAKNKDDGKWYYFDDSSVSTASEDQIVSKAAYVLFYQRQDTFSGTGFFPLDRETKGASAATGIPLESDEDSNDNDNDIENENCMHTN
Method in brief: as §1

USP16 = USP16 (UniProt Q9Y5T5)
Chain of USP16 (Q9Y5T5 whole entry, looked up): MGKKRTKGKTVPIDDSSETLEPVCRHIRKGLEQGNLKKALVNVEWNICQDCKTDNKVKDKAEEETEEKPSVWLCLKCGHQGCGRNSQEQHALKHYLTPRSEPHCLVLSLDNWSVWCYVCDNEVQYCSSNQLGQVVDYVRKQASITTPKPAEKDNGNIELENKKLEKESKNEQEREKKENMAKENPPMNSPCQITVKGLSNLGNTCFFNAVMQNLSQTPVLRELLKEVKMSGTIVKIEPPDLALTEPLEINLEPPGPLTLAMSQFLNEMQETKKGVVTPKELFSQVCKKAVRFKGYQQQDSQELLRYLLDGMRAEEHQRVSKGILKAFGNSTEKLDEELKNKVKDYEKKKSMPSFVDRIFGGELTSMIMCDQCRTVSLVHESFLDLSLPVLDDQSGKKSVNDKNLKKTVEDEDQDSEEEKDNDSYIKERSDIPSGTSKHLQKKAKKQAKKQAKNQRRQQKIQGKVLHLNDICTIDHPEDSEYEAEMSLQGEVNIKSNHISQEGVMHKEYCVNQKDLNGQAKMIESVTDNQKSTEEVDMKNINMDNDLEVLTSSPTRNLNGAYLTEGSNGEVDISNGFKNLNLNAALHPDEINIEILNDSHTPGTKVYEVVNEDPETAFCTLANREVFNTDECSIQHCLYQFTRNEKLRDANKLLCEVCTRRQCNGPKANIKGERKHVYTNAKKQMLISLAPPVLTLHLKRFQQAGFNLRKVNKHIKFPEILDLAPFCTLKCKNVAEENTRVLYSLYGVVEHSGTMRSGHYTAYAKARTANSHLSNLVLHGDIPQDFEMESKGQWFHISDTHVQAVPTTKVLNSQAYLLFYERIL
Method in brief: as §1

SMILES | log2 ratio of Biotin-Ahx-Ub-VS probe labelling (OTUD6B) | log2 ratio of Biotin-Ahx-Ub-VS probe labelling (OTUD7B) | log2 ratio of Biotin-Ahx-Ub-VS probe labelling (PRPF8) | log2 ratio of Biotin-Ahx-Ub-VS probe labelling (PSMD7) | log2 ratio of Biotin-Ahx-Ub-VS probe labelling (UCHL1) | log2 ratio of Biotin-Ahx-Ub-VS probe labelling (UCHL3) | log2 ratio of Biotin-Ahx-Ub-VS probe labelling (UCHL5) | log2 ratio of Biotin-Ahx-Ub-VS probe labelling (USP10) | log2 ratio of Biotin-Ahx-Ub-VS probe labelling (USP15) | log2 ratio of Biotin-Ahx-Ub-VS probe labelling (USP16)
O=C(CN1CCN(C(=O)CCl)CC1)Nc1cccc(F)c1 | -0.321 | -0.452 | -0.19 | -0.137 | -1.08 (active) | -0.122 | -0.336 | 0.0386 | -0.225 | -0.245
CS(=O)(=O)N1CCCN(C(=O)CCl)CC1 | -0.512 | -0.631 | -0.104 | -0.148 | -1.95 (active) | 0.112 | -0.235 | -0.0225 | -0.193 | 0.245
CN(Cc1nc2ccccc2[nH]1)C(=O)CCl.Cl | -0.0126 | -0.039 | 0.00724 | -0.142 | 0.185 | 0.504 | -0.121 | -0.14 | -0.17 | -0.572
O=C(CCl)N1CCCN(C(=O)c2ccc(Cl)cc2)CC1 | -0.316 | -0.767 | 0.0935 | -0.253 | -1.68 (active) | 0.267 | -0.389 | 0.0223 | -0.429 | -0.13
O=C(CCl)N1CCOC(c2cccc(F)c2)C1 (stereo not given) | -0.268 | -1.75 (active) | -0.107 | -0.115 | -1.68 (active) | 0.156 | -0.463 | -0.284 | -0.387 | 0.0465
Cl.O=C(CCl)N1CCn2ncc(O)c2C1 | -0.223 | -1.54 (active) | 0.218 | -0.249 | -1.49 (active) | -0.188 | -1.12 (active) | -0.00467 | -0.99 | -0.0885
O=C(CCl)N1CCc2ccccc2C(O)C1 (stereo not given) | -0.357 | -1.21 (active) | 0.137 | -0.212 | -1.58 (active) | -0.197 | -0.317 | -0.14 | -0.392 | 0.132
Cc1ccc(CC(NC(=O)CCl)c2ccccn2)cc1.Cl (stereo not given) | 0.0158 | -0.295 | 0.0556 | -0.125 | -0.621 | 0.459 | 0.179 | -0.00276 | 0.0178 | 0.0921
O=C(CCl)Nc1cccc(C(=O)N2CCSCC2)c1 | -0.0782 | -0.71 | -0.00865 | -0.0955 | -0.784 | 0.0211 | -0.176 | -0.156 | -0.164 | -0.0446
COc1ccc(C2CCCN2C(=O)CCl)c(OC)c1 (stereo not given) | -0.302 | -0.122 | 0.164 | -0.138 | -1.67 (active) | -1.75 (active) | -0.34 | -0.166 | -0.424 | -0.285
O=C(CCl)Nc1ccc2c(c1)OC(F)(F)O2 | -0.167 | -0.873 | 0.00481 | -0.159 | -1.06 (active) | 0.0771 | -0.471 | -0.126 | -0.192 | 0.132
N#Cc1ccc(Cl)cc1NC(=O)CCl | -0.0498 | -1.73 (active) | 0.00848 | -0.0625 | -1.01 (active) | 0.385 | 0.0193 | -0.153 | -0.0346 | -0.655
Cc1cc(NC(=O)CCl)n(-c2ccccc2)n1 | -0.0228 | -0.528 | 0.173 | 0.00596 | -1.18 (active) | 0.614 | -0.0207 | -0.234 | -0.2 | -0.321
O=C(CCl)NCc1ccc(N2CCOCC2)c(F)c1 | 0.111 | -0.497 | -0.0572 | 0.0258 | -1.41 (active) | 0.309 | -0.0833 | -0.131 | -0.0773 | -0.0789
